From PubChem BioAssay (EPA / NIEHS)
Results filed as inconclusive are left out. The source made the active and inactive calls. How the source made its calls, unless noted: active means hit-call score of the fitted dose curve at least 0.9, where 1 is the maximum; inactive means score below 0.9.

Assays:
[1] = read-out: Vascular cell adhesion molecule 1 (VCAM1), VCAM1 (gene 7412); test: BSK_MyoF_VCAM1: BioMAP Diversity Plus: MyoF Assay for Vascular cell adhesion molecule 1 (VCAM1) Biomarker Activity (AID 2284231); settings: primary human lung fibroblasts
Procedure, shortened: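 Steps: fibroblasts from human lung exposed to compound; biomarker quantified by ELISA at 24 h; values analysed for upward change over the DMSO baseline.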

[2] = read-out: Collagen I, COL1A1 (gene 1277); test: BSK_MyoF_CollagenI: BioMAP Diversity Plus: MyoF Assay for Collagen I Biomarker Activity (AID 2284238); settings: primary human lung fibroblasts
Procedure, shortened: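 Multiplexed primary human lung fibroblast system; Collagen I measured by ELISA at 24 h post-dose. Increases are referenced to DMSO.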

[3] = read-out: Collagen III, COL3A1 (gene 1281); test: BSK_MyoF_CollagenIII: BioMAP Diversity Plus: MyoF Assay for Collagen III Biomarker Activity (AID 2284239); settings: primary human lung fibroblasts
Procedure, shortened: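 Compounds are added to primary human lung fibroblasts and left for 24 hours. Collagen III is then quantified by ELISA. Analysis takes DMSO as baseline and fits increases in signal.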

[4] = UKN2_HCS_IMR90_cell_viability: Viability Assessment in the University of Konstanz (UKN) Leist Lab Neural Crest Cell Migration Assay in human induced IMR90 Pluripotent Stem Cells (UKN2) (AID 2284233);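 further: viability of neural crest cells differentiated from IMR90 iPSC measured by calcein-AM fluorescence imaging; cells exposed to compound for 24 h after a 24 h migration phase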
Procedure, shortened: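 iPSC-derived (IMR90) neural crest cells seeded around silicone stoppers on PLO/laminin/fibronectin; after 24 h migration in N2-S with EGF/FGF, chemical added for 24 h. Calcein-AM/Hoechst stained 30 min, high-content imaged; bidirectional fit versus DMSO.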

[5] = TAMU_PeakParms_SingleDonor1434_QT: Texas A&M University (TAMU) 1.5-hr Human Induced Pluripotent Stem Cell (iPSC)-derived Cardiomyocytes Calcium (Ca+2) Flux Assay for Cardiotoxicity: QT (decay-rise ratio) (AID 2284235; active means hit-call score of the fitted dose curve at least 0.9, where 1 is the maximum)
Procedure, shortened: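 iPSC-derived cardiomyocytes (single donor 1434) dosed at 0.2, 1, 10, 100 uM final in 0.5% DMSO, 90 min at 37C. Ca2+ flux fluorescence decay/rise ratio; EC05 (5% increase versus DMSO) as POD, excluding beat-arrest and severe-notch data.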

## C1=CC2C3C=CC(C3)C2C1 (stereo unspecified)
[1]
  outcome: inactive
[2]
  outcome: inactive
[3]
  outcome: inactive

## CCC(C)c1cc([N+](=O)[O-])cc([N+](=O)[O-])c1OC(=O)OC(C)C (stereo unspecified)
[1]
  AC50: 8.46 µM (active)
[2]
  AC50: 2.66 µM (active)
[3]
  AC50: 11.5 µM (active)

## CN(C)C(=S)SC(=S)N(C)C
[1]
  AC50: 35.5 µM (active)
[2]
  outcome: inactive
[3]
  AC50: 19.9 µM (active)

## CC(=O)Nc1ccc(C(=O)CCl)cc1
[1]
  AC50: 23.9 µM (active)
[2]
  AC50: 29.5 µM (active)
[3]
  AC50: 20 µM (active)

## Cc1cc(CCC(=O)OCCOCCOCCOC(=O)CCc2cc(C)c(O)c(C(C)(C)C)c2)cc(C(C)(C)C)c1O
[1]
  outcome: inactive
[2]
  outcome: inactive
[3]
  outcome: inactive

## CC(C)(C)CC(C)(C)c1ccc(OCCOCC[N+](C)(C)Cc2ccccc2)cc1
[1]
  AC50: 8.24 µM (active)
[2]
  AC50: 5 µM (active)
[3]
  AC50: 7.02 µM (active)

## CC(=O)C1(C)CC2=C(CCCC2(C)C)CC1C (stereo unspecified)
[1]
  AC50: 12.1 µM (active)
[2]
  AC50: 24.7 µM (active)
[3]
  AC50: 26 µM (active)

## CSCCC=O
[1]
  outcome: inactive
[2]
  outcome: inactive
[3]
  outcome: inactive

## COCCOCCOCCO
[4]
  outcome: inactive

## CC(C)NCC(O)COc1ccc(CC(N)=O)cc1 (stereo unspecified)
[5]
  outcome: inactive
